Reference: PubChem BioAssay AID2685 (National Center for Advancing Translational Sciences (NCATS), 2010)
In all, about 320,000 compounds went through this assay and about 2,100 (0.66%) were called active. Inconclusive results (about 53%) are left out. The call rests on the fitted dose curve; in most records, active means well fitted inhibition curve with a large enough effect in the signal ratio, with a control signal flat (not every such curve was filed as active); inconclusive means small, poorly fitted or top-dose-only effect, or effect the other way, or a change in a side signal; inactive means flat fitted curve, though single readings scatter; the % refers to the signal ratio. The entries come from a sample that favours actives as a whole.

Experiment: qHTS Assay for Lipid Storage Modulators in Drosophila S3 Cells;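 on cell number change: cells counted by Cell Tracker Red CMTPX staining in the red channel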; on lipid storage change, negative = inhibition: on the % scale 0 is the no-effect control and ±100 the full control effect
Conditions: BODIPY lipid droplet fluorescence, 18-24 h, cells fed with added oleic acid; cell number change: measured here: cell count max response; series mostly up to 46.1 µM; lipid storage change, negative = inhibition: at the top concentration
Procedure, shortened: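 Drosophila S3 cells loaded with oleic acid (400 uM, as added) and compounds at several concentrations; lipid droplets imaged by 488-nm laser-scanning cytometry, 500–530 nm intensity and object ratio to cell channel. Percent activity normalized to 20 uM Triacsin C.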
Potency means the concentration at half of the fitted maximal effect.

Question: For `COC(=O)c1cc(NS(=O)(=O)c2ccc(N3CCCCC3)c([N+](=O)[O-])c2)cc(C(=O)OC)c1`, which “lipid storage change, negative = inhibition” value is on record?
Answer: -9.87% (inactive)

Question: What about the cell number change of the same compound?
Answer: -2.76%

Question: Which results are given for `COc1ccc(-n2nc(C(=O)NCC(=O)N3CCN(Cc4ccccc4)CC3)c3ccccc3c2=O)c(OC)c1`?
Answer: outcome: inactive; cell number change: 10.3%

Question: With `O=C1CC(c2ccc3c(c2)OCCO3)Oc2ccccc21` (stereo not drawn) as the compound, how does the “lipid storage change, negative = inhibition” value read?
Answer: 9.86% (inactive)

Question: What about the cell number change of the same compound?
Answer: 8.06%

Question: Which “lipid storage change, negative = inhibition” value does the source give for `CC[n+]1c(C)n(-c2ccccc2)c2ccc(C(=O)OC)cc21` here?
Answer: 0.792% (inactive)

Question: What about the cell number change of the same compound?
Answer: 6.2%

Question: With `COc1cccc(C(c2c(NC(=O)c3ccco3)sc(C)c2C)N2CCOCC2)c1` (stereo not drawn) as the compound, how does the Potency read?
Answer: 20.6 µM (active)

Question: And the cell number change?
Answer: -13.8%

Question: For `Nc1nc(COc2ccc(F)cc2Cl)nc(N2CCCCC2)n1`, which “lipid storage change, negative = inhibition” value is on record?
Answer: 2.08% (inactive)

Question: For `CCc1cc(=O)oc2c(C)c(OC(C)C(=O)N3CC[C@@]4(O)CCCC[C@H]4C3)ccc12` (stereo partly drawn), which “lipid storage change, negative = inhibition” value is on record?
Answer: 3.29% (inactive)

Question: And the cell number change?
Answer: 14.6%

Question: What does the source list for `CC(C)Oc1cccc(C(=O)O)c1`?
Answer: Potency: 16.4 µM (active); cell number change: 0.0714%

Question: For `CCC(C(=O)NCc1ccco1)N(C(=O)CNS(=O)(=O)c1ccccc1)c1ccc(F)cc1` (stereo not drawn), which “outcome” value is on record?
Answer: inactive

Question: And the cell number change?
Answer: -3.04%

Question: Which “lipid storage change, negative = inhibition” value does the source give for `COC(=O)c1c(NC(=O)CN2C(=O)NC3(CCC(C)CC3)C2=O)sc2c1CCC2` (stereo not drawn) here?
Answer: 20.5% (inactive)

Question: What about the cell number change of the same compound?
Answer: -11.8%

Question: For `S=C(NCc1ccccc1)N1CCn2cccc2C1c1ccncc1` (stereo not drawn), which “lipid storage change, negative = inhibition” value is on record?
Answer: 5.38% (inactive)

Question: What about the cell number change of the same compound?
Answer: 5.96%

Question: With `CC(C)(C)CC(=O)Nc1nn[nH]n1` as the compound, how does the “lipid storage change, negative = inhibition” value read?
Answer: 2.6% (inactive)

Question: What about the cell number change of the same compound?
Answer: -2.51%

Question: Which Potency does the source give for `CC12CC3(C)CC(C)(C1)CC(C(=O)NCC(=O)O)(C2)C3` here?
Answer: 1.46 µM (active)

Question: What about the cell number change of the same compound?
Answer: -16.9%

Question: For `CCc1ccc(N(CC(=O)NC(C)C)C(=O)CCC(=O)Nc2ccccn2)cc1`, which “lipid storage change, negative = inhibition” value is on record?
Answer: 13.9% (inactive)

Question: And the cell number change?
Answer: -21%

Question: What does the source list for `CCOc1ccc(-n2ccnc(SCC(=O)NCCc3ccccc3)c2=O)cc1`?
Answer: lipid storage change, negative = inhibition: 22.2% (inactive); cell number change: -8.43%

Question: For `CC(C)NC(=O)C(c1ccc(F)cc1)N(C(=O)CCC(=O)Nc1ccccn1)c1cccc(F)c1` (stereo not drawn), which “lipid storage change, negative = inhibition” value is on record?
Answer: 24.5% (inactive)

Question: What about the cell number change of the same compound?
Answer: 7.14%

Question: For `CN(CC(O)COc1ccc2ccccc2c1)C1CCCCC1` (stereo not drawn), which “lipid storage change, negative = inhibition” value is on record?
Answer: -12.6% (inactive)

Question: What about the cell number change of the same compound?
Answer: -0.529%

Question: With `CCCn1c(=O)c2sccc2n2c(CCCC(=O)NCC3CCCO3)nnc12` (stereo not drawn) as the compound, how does the Potency read?
Answer: 20.6 µM (active)

Question: What about the cell number change of the same compound?
Answer: -21.7%

Question: For `COc1ccc(NC(=S)NNC(=O)CNc2ccc(Cl)cc2)cc1`, which “lipid storage change, negative = inhibition” value is on record?
Answer: 18% (inactive)

Question: Which Potency does the source give for `COc1cc(C(=O)Nc2ccc(C)cn2)ccc1OCC(=O)N1CCOCC1` here?
Answer: 20.6 µM (active)

Question: What about the cell number change of the same compound?
Answer: 5.26%

Question: What does the source list for `O=C(Nc1ccc(C(=O)N2CCOCC2)cc1)Nc1cccc(Cl)c1`?
Answer: lipid storage change, negative = inhibition: 14.8% (inactive); cell number change: 5.64%

Question: For `Cc1ccc(S(=O)(=O)Nc2nnc(CC(C)(C)C)s2)cc1`, which “lipid storage change, negative = inhibition” value is on record?
Answer: -22.4% (inactive)

Question: And the cell number change?
Answer: -2.43%

Question: Which “outcome” value does the source give for `O=C1C2C3C=CC(C3)C2C(=O)N1c1cccc2ccccc12` (stereo not drawn) here?
Answer: inactive

Question: For `Cc1ccc(/C=C/C(=O)N(Cc2cccs2)C2CCS(=O)(=O)C2)cc1` (stereo not drawn), which “lipid storage change, negative = inhibition” value is on record?
Answer: 18.4% (inactive)

Question: What about the cell number change of the same compound?
Answer: 11.3%

Question: With `CC(=O)c1nnn(-c2ccccc2C#N)c1C` as the compound, how does the “lipid storage change, negative = inhibition” value read?
Answer: -0.571% (inactive)

Question: And the cell number change?
Answer: 25.6%

Question: For `COCCN(CC1CCCN(C2Cc3ccccc3C2)C1)C(=O)CCC(F)(F)F` (stereo not drawn), which “lipid storage change, negative = inhibition” value is on record?
Answer: -0.431% (inactive)

Question: What about the cell number change of the same compound?
Answer: 20.2%

Question: Which results are given for `C=Cn1cc[n+](CC(=O)c2ccc(Br)s2)c1`?
Answer: outcome: inactive; cell number change: -18.1%

Question: Which “outcome” value does the source give for `CC1CN(C/C(=N\O)C23CC4CC(CC(C4)C2)C3)CC(C)O1` (stereo not drawn) here?
Answer: inactive

Question: What about the cell number change of the same compound?
Answer: -15.5%

Question: Which “lipid storage change, negative = inhibition” value does the source give for `COc1ccc(-c2cc(C(=O)Nc3nc4ccccc4s3)c3ccccc3n2)cc1OC` here?
Answer: 24.3% (inactive)

Question: What about the cell number change of the same compound?
Answer: 2.3%

Question: With `CCOC(=O)C1(CCOC)CCN(Cc2ccc(C3CCCCO3)s2)CC1` (stereo not drawn) as the compound, how does the “lipid storage change, negative = inhibition” value read?
Answer: -17.6% (inactive)

Question: And the cell number change?
Answer: -8.03%

Question: With `CC(=O)Nc1cccc(C(=O)NC(C)c2ccc(-n3ccnc3)cc2)c1` (stereo not drawn) as the compound, how does the “outcome” value read?
Answer: inactive

Question: For `S=C(NCC1CCCO1)NC1CCCC1` (stereo not drawn), which Potency is on record?
Answer: 1.3 µM (active)

Question: With `CCCn1c(-c2cccc([N+](=O)[O-])c2)nc2c1c(=O)[nH]c(=O)n2Cc1ccccc1` as the compound, how does the “lipid storage change, negative = inhibition” value read?
Answer: 18.3% (inactive)

Question: What about the cell number change of the same compound?
Answer: 1.66%

Question: For `CCn1c(NC(=O)c2cccc(Cn3cc(Cl)cn3)c2)nc2ccccc21`, which “lipid storage change, negative = inhibition” value is on record?
Answer: 3.94% (inactive)

Question: What about the cell number change of the same compound?
Answer: -10.4%

Question: With `COc1cccc(CN2CCSCC2)c1OC` as the compound, how does the “lipid storage change, negative = inhibition” value read?
Answer: 2.57% (inactive)

Question: What about the cell number change of the same compound?
Answer: 10.1%

Question: With `CCC(C)c1ccccc1OCC(=O)NN1C(=O)c2ccccc2C1=O` (stereo not drawn) as the compound, how does the “lipid storage change, negative = inhibition” value read?
Answer: 25.3% (inactive)

Question: And the cell number change?
Answer: -0.73%

Question: For `Cn1c(N2CCOCC2)c(/C=N/OC(=O)c2cccnc2Cl)c2ccccc21`, which “outcome” value is on record?
Answer: inactive

Question: For `Cc1ccc(S(=O)(=O)c2c(O)c3ccc(C(=O)O)cc3[nH]c2=O)cc1`, which Potency is on record?
Answer: 11.6 µM (active)

Question: What about the cell number change of the same compound?
Answer: -5.9%

Question: Which “outcome” value does the source give for `CCOC(=O)c1[nH]c2cc(OC)c(OC)cc2c1NC(=O)c1nonc1C` here?
Answer: inactive

Question: And the cell number change?
Answer: -8.79%

Question: With `COc1ccccc1N1CCN(C(c2cccs2)c2nnnn2C2CCCC2)CC1` (stereo not drawn) as the compound, how does the “outcome” value read?
Answer: inactive

Question: What about the cell number change of the same compound?
Answer: -7.64%

Question: Which “lipid storage change, negative = inhibition” value does the source give for `CC(=O)OCC(=O)[C@@]1(O)CC[C@H]2[C@@H]3CCC4=CC(=O)CC[C@]4(C)[C@H]3C(=O)C[C@@]21C` here?
Answer: -19.1% (inactive)

Question: And the cell number change?
Answer: 11.1%

Question: What does the source list for `c1ccc(OCc2nc3c4c(ncn3n2)-c2ccccc2CC42CCCC2)cc1`?
Answer: lipid storage change, negative = inhibition: -9.37% (inactive); cell number change: -10.9%

Question: Which “lipid storage change, negative = inhibition” value does the source give for `CCCN(CC(=O)Nc1ccccc1OC)C(=O)CCC(=O)c1ccc(Cl)s1` here?
Answer: -3.74% (inactive)

Question: What about the cell number change of the same compound?
Answer: -12.8%

Question: What does the source list for `Cn1ccsc1=NC(=O)c1cccc(OC(F)F)c1`?
Answer: lipid storage change, negative = inhibition: 26.6% (inactive); cell number change: -7.04%

Question: For `COCCN(C(=O)c1ccccc1F)c1nnc(-c2ccc(OC)cc2)s1`, which Potency is on record?
Answer: 18.4 µM (active)

Question: What about the cell number change of the same compound?
Answer: -15.3%

Question: Which results are given for `CC1(C(=O)NC2CCCCCC2)CCC(=O)N1Cc1ccc2c(c1)OCO2` (stereo not drawn)?
Answer: lipid storage change, negative = inhibition: -10.3% (inactive); cell number change: -18.4%

Question: Which “lipid storage change, negative = inhibition” value does the source give for `Cc1cccc([C@@H]2[C@@H]3C(=O)N(Cc4ccccc4)C(=O)[C@@H]3[C@]3(Cc4ccccc4)C(=O)N(c4ccc(C(F)(F)F)cc4)C(=O)N23)c1` here?
Answer: 21.6% (inactive)

Question: And the cell number change?
Answer: 5.02%
